The campaign covered roughly 360,000 compounds. About 2,300 (0.64%) were called active. Only a selection was taken, and actives are over-represented in it overall. Values without a mark were called inactive.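 The calls were made as follows: active = compounds giving at least 50% protection of heart cells from peroxide-induced death in the single-dose screen, raw or plate-pattern-corrected value; inactive = the rest.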

This test can be described thus: cardioprotection against H2O2-induced cell death, primary screen, uHTS, H9c2 cells, ATPLite luminescence (AID 588492).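 Also: 0% = DMSO wells with peroxide and 100% = DMSO wells without peroxide.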 The settings on record: H9c2 cardiomyocytes, H2O2 injury protection, 2 h, at 20 µM, stronger effect = higher value. Background: Cellular ATP, detected with luciferase, serves as a proxy for viable cell number.
As to `Cc1ccc(OCCOCCOc2ccc(Br)cc2/C=N\NC(=O)c2ccncc2)cc1`, the protection from H2O2 cell death was 6.5%.

On to `O=Cc1c(N2CCN(c3cccc(Cl)c3)CC2)nc2ccccn2c1=O`, for which the protection from H2O2 cell death was 42.7%.

Take `Oc1ccc(Br)cc1C=Nc1ccc2[nH]ncc2c1`: the protection from H2O2 cell death is 63.8% (active).

As for `COc1ccc(NC(=O)c2oc3ccc(S(=O)(=O)N4CCOCC4)cc3c2C)cc1`, the protection from H2O2 cell death was 52.7% (active).

For `COc1ccc(-c2nc3ccccc3n2CCC(C)C)cc1OC`, the protection from H2O2 cell death is 6.5%.

Take `COc1ccc(CN(C)C(=O)c2cc(-c3ccc(C)cc3C)nc3ccccc23)c(OC)c1OC`: the protection from H2O2 cell death is 48.9%.

For `NC(c1ccccc1)c1csc(NC(=O)Nc2cccc(C(F)(F)F)c2)n1` (configuration not stated), the protection from H2O2 cell death is -10.6%.

Turning to `COc1ccc(N(CC(=O)N/N=C/c2cccc3c2OCCO3)S(=O)(=O)c2ccc(NC(C)=O)cc2)cc1`, the protection from H2O2 cell death was 26.2%.

Regarding `CC(=O)c1cccc(-c2cnc3c(NC=O)cc(-c4ccc(N5CCN(C)CC5)cc4)cn23)c1`, the protection from H2O2 cell death is 0.9%.

For `CCn1cc(C(=O)N[C@@H](C)C(=O)NCCO)c(=O)c2cc3c(cc21)OCO3`, the protection from H2O2 cell death was 3%.

`CCCn1c(SCC(=O)c2ccc3c(c2)OCCO3)nnc1C(C)C`: the protection from H2O2 cell death was 2.3%.

On to `Cc1ccc(S(=O)(=O)Oc2ccc(/C=N/NC(=O)c3ccncc3)cc2)cc1`, for which the protection from H2O2 cell death is 2.7%.

As for `CC(C)=CCc1c(O)c(CC=C(C)C)c2occ(-c3ccc(O)cc3)c(=O)c2c1O`, the protection from H2O2 cell death is -14.3%.

Turning to `O=C(CCc1nnc(CCCCc2ccccc2)o1)NC(c1cccnc1)C(F)(F)F` (configuration not stated), the protection from H2O2 cell death is 0.8%.

Consider `COc1ccc(CCn2c(=N)c(C(=O)NCC3CCCO3)cc3c(=O)n4cccc(C)c4nc32)cc1OC` (configuration not stated), for which the protection from H2O2 cell death is 59.6% (active).

`CCOC(=O)c1ccc(NC(=O)c2nc[nH]c2C(=O)NCc2ccccc2)cc1`: the protection from H2O2 cell death was 21.8%.

For `COc1ccc(-c2ccc(Nc3ccc(S(=O)(=O)N4CCCC4)cc3)nn2)cc1OC`, the protection from H2O2 cell death is 58.5% (active).

For the compound `COc1cccc(-c2nnc(NC(=O)c3ccc(S(=O)(=O)N(CC(C)C)CC(C)C)cc3)o2)c1`, the protection from H2O2 cell death is 56.4% (active).

Regarding `S=c1[nH]c2ccccc2c2ccccc12`, the protection from H2O2 cell death is 50.1% (active).

Turning to `COC(=O)c1ccc(Nc2ncnc3sccc23)cc1`, the protection from H2O2 cell death was 5.6%.

Consider `N#Cc1ccc(C(c2ccc(C#N)cc2)n2cncn2)cc1`, for which the protection from H2O2 cell death was 2.5%.

On to `O=C(N/N=C/c1ccccc1O)/C(=C/c1ccccc1)CCO`, for which the protection from H2O2 cell death was 35.8%.

Turning to `Cc1ccc(Cl)cc1NC(=O)C1CCCN(c2cnccn2)C1` (configuration not stated), the protection from H2O2 cell death was 1.6%.

Consider `Cc1cc(C(=O)N/N=C/c2cc([N+](=O)[O-])cc(C)c2O)n[nH]1`, for which the protection from H2O2 cell death was 58.2% (active).

On to `O=C(COC(=O)Cn1cnc2ccccc21)Nc1cccc2c1C(=O)c1ccccc1C2=O`, for which the protection from H2O2 cell death is 59.5% (active).

As to `Cc1c(Cl)c([N+](=O)[O-])nn1CCCC(=O)NC(C)c1ccccc1` (configuration not stated), the protection from H2O2 cell death was 5.3%.

Turning to `CCNC(=O)c1sccc1-n1cccc1`, the protection from H2O2 cell death is 5%.

On to `CC(NC(=O)c1ccco1)C(=O)Nc1nc(-c2ccccn2)cs1` (configuration not stated), for which the protection from H2O2 cell death is 10.4%.

As for `CCOc1ccc(NC(=O)[C@H](C)NC(=O)C2CC(=O)N(c3ccc(OC)cc3)C2)cc1` (some centres not stated), the protection from H2O2 cell death was -1.8%.

As for `CC(C)c1c(C(=O)N/N=C/c2ccccc2C(=O)O)nnn1-c1nonc1N`, the protection from H2O2 cell death is 5.1%.

With `CCOC(=O)Cc1csc(SCc2cc(=O)oc3cc(O)ccc23)n1`, the protection from H2O2 cell death was 55.7% (active).

For `CCCCC(=O)NC(c1ccc(OC)c(OC)c1)c1ccc2cccnc2c1O` (configuration not stated), the protection from H2O2 cell death was 36.9%.

Regarding `Cc1ccc(OCCNC(=O)CCNS(=O)(=O)c2ccc(Br)cc2)cc1`, the protection from H2O2 cell death was -2.6%.

Turning to `O=C(O)Cn1c(Cc2ccccc2)nc2ccccc21`, the protection from H2O2 cell death is 11.1%.

`OC(c1cc(Cl)cc(Cl)c1)c1ncc(-c2ccccc2C(F)(F)F)[nH]1` (configuration not stated): the protection from H2O2 cell death is -8.9%.

In the case of `Cc1ccc(C(=O)N(CC(=O)NC2CCCC2)c2ccc(F)cc2)s1`, the protection from H2O2 cell death was -2.3%.

Consider `Cc1cc(NC(=O)OC(C)C)ccc1-c1ccc(NC(=O)OC(C)C)cc1C`, for which the protection from H2O2 cell death was 0.3%.

Take `COc1ccc(-c2nc3n(c2Br)CCC3)cc1`: the protection from H2O2 cell death is -13.5%.

Consider `CN(C)CCN1CCN(c2cc(-c3cccc(Cl)c3)nc3ccnn23)CC1`, for which the protection from H2O2 cell death is 19.8%.

As to `O=C(N/N=C/c1cccc2cccnc12)[C@H]1C[C@@H]1c1ccccc1`, the protection from H2O2 cell death was 84.8% (active).

As to `CC(C)c1nnc(NC(=O)CCC(=O)N2CCN(c3cccc(Cl)c3)CC2)s1`, the protection from H2O2 cell death is -2.1%.

Turning to `Cc1cc(C)cc(NC(=O)Cn2cnc3c(nnn3Cc3ccc(F)cc3)c2=O)c1`, the protection from H2O2 cell death is 0.7%.

On to `Cn1c2c(c(=O)n(C)c1=O)C1c3ccccc3OCC1C(C)(C)O2` (configuration not stated), for which the protection from H2O2 cell death is 11%.

With `Cc1c(C(=O)O)nnn1-c1nonc1N`, the protection from H2O2 cell death was 3.3%.

For the compound `O=C(CSC1=Nc2ccccc2C2=NC(c3ccccc3)C(=O)N12)NCC1CCCO1` (configuration not stated), the protection from H2O2 cell death was 29.7%.

With `Cc1cccc(NC(=S)NCCc2ccc(Cl)cc2)c1C`, the protection from H2O2 cell death is -6.5%.

With `COc1ccc2[nH]c(=O)c(CN(Cc3cccnc3)S(=O)(=O)c3ccccc3F)cc2c1`, the protection from H2O2 cell death is 60.7% (active).

For `CC(=O)c1c(C)[nH]c(C(=O)OCC(=O)Nc2sc3c(c2C#N)CCCC3)c1C`, the protection from H2O2 cell death was -12.2%.

Regarding `COc1ccc(CNC(=O)c2ccc(NS(=O)(=O)c3ccc4[nH]c(=O)[nH]c4c3)cc2)cc1OC`, the protection from H2O2 cell death was 0.1%.

For `Cc1ccc(NC(=O)c2sc3nc(N)c(C#N)cc3c2N)cc1`, the protection from H2O2 cell death is -0.8%.

On to `O=C(Nc1nnc([C@H]2C[C@H](O)[C@@H](CO)O2)s1)c1cccc(Cl)c1`, for which the protection from H2O2 cell death is 3%.

In the case of `COc1cccc(N2CC(C(=O)NCc3n[nH]c(=O)c4ccccc34)CC2=O)c1` (configuration not stated), the protection from H2O2 cell death is 50.2% (active).

In the case of `COc1ccccc1NS(=O)(=O)c1ccc(C)c(C(=O)NNC(=O)c2csc(N3CCOCC3)n2)c1`, the protection from H2O2 cell death was 8.3%.

`CCOC(=O)N1CCN(C(=O)C2CCN(c3ncnc4c3sc3cccc(F)c34)CC2)CC1`: the protection from H2O2 cell death is -28.4%.

For `O=C(CCN1C(=O)C2C3C=CC(C3)C2C1=O)Nc1ccccc1F` (configuration not stated), the protection from H2O2 cell death was -1.8%.

For `CCOC(=O)Nc1ccc(S(=O)(=O)N(C)C(C)C)cc1`, the protection from H2O2 cell death is 3.1%.

As to `CCc1ccc(OCC(=O)NCC(c2ccc(Cl)cc2)N2CCCCC2)cc1` (configuration not stated), the protection from H2O2 cell death is 2.7%.

Source of the values: PubChem BioAssay AID588492 (Sanford-Burnham Center for Chemical Genomics, 2011).
